# NPR1 antag – Natriuretic polypeptide receptor (hNpr1) antagonism - Primary qHTS; Potency, µM (top dose mostly 46.3 µM), without a hit: at the highest dose activity change, negative = inhibition, usual class: inhibitors; HEK293 hNpr1 GloSensor cGMP, ANP-stimulated luminescence; 76,000 tested, 1.6% active; also: % is scaled to controls: 0 for no effect and ±100 for the full control effect; nearly all actives have a fitted effect of over 60% in size
#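 HEK293 cells stably expressing human Npr1 and cGMP GloSensor pGS-40F, loaded 2 h with 2% GloSensor reagent, given compound 30 min at room temperature. Luminescence read before and 20 min after 0.1 nM hNppA.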
# HEK cytotox – Cytotoxic Profiling in HEK 293 Cell Line of Diverse Libraries Using Quantitative High-Throughput Screening; 94,000 tested, 6.6% active; HEK 293 viability, ATP luminescence (CellTiter-Glo), 48-72 h; AID 1345083, 2018; Potency, µM (titrated, usually from 115 µM), for the others: at the highest dose activity change, negative = cytotoxicity, hits mostly inhibitors; active = well fitted curve in the direction sought with a large enough effect; inconclusive = small, poorly fitted or top-dose-only effect, or another doubt; inactive = no such curve, though single readings can be large; an effect the other way counts as inactive or inconclusive; also: % is scaled to controls: 0 for no effect and ±100 for the full control effect; nearly all actives have a fitted effect of over 60% in size
#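 Pintool-delivered compounds were incubated with HEK 293 cells (250 cells/well) at 37 degree Celsius for 48 or 72 hr. ATP-dependent luminescence (CellTiter-Glo) then reported remaining viable cells.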
# NIH3T3 tox – Cytotoxic Profiling in NIH 3T3 Cell Line of Diverse Libraries Using Quantitative High-Throughput Screening; NIH 3T3 viability, CellTiter-Glo ATP luminescence, 48-72 h; 94,000 tested, 4.3% active; Potency, µM (titrated, usually from 96.7 µM), for inactives: top-dose activity change, negative = cytotoxicity, actives largely listed as inhibitors; active = well fitted curve in the direction sought with a large enough effect; inconclusive = small, poorly fitted or top-dose-only effect, or another doubt; inactive = no such curve, though single readings can be large; an effect the other way counts as inactive or inconclusive; also: % is scaled to controls: 0 for no effect and ±100 for the full control effect; nearly all actives have a fitted effect of over 55% in size
#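 NIH 3T3 cells at 400 cells/well received 23 nL of compound by pintool and were incubated 48 or 72 h at 37 °C. Viability was read as ATP-coupled CellTiter-Glo luminescence.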
# Luciferase inh – Firefly luciferase inhibition profiling of diverse chemical library using quantitative high-throughput screening | Luciferin 4-monooxygenase (Photinus pyralis), P08659 | purified P. pyralis luciferase, luminescence, biochemical | Potency, µM (doses to about 115 µM), hits mostly inhibitors | 76,000 tested, 2.5% active; active = well fitted curve in the direction sought with a large enough effect; inconclusive = small, poorly fitted or top-dose-only effect, or another doubt; inactive = no such curve, though single readings can be large; an effect the other way counts as inactive or inconclusive; also: % is scaled to controls: 0 for no effect and ±100 for the full control effect; nearly all actives have a fitted effect of over 65% in size
#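 Cell-free enzyme assay, 10nM P. pyralis luciferase, luciferin and ATP each at 10uM. Inhibition profiled over a 6-point titration, read as luminescence.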
# Npr1 antag conf – Natriuretic polypeptide receptor (hNpr1) antagonism - Confirmation | Potency, µM (highest dose often 57.6 µM), for inactives: at the highest dose activity change, negative = inhibition, actives largely listed as inhibitors | 1,400 tested, 76% active | AID 1347044, 2019 | shares compounds with NPR1 antag | HEK293 hNpr1 cGMP GloSensor luminescence, ANP-stimulated; also: nearly all actives have a fitted effect of over 70% in size
# NPR2 antag – Natriuretic polypeptide receptor (hNpr2) antagonism - Subtype selectivity assay; shares compounds with NPR1 antag; HEK293 hNpr2 GloSensor cGMP luminescence, CNP-stimulated; Potency, µM (highest dose often 57.6 µM), for the others: at the top dose activity change, negative = inhibition, actives largely listed as inhibitors; 1,400 tested, 67% active; also: nearly all actives have a fitted effect of over 70% in size
# Target sequence (P20594 whole entry, looked up): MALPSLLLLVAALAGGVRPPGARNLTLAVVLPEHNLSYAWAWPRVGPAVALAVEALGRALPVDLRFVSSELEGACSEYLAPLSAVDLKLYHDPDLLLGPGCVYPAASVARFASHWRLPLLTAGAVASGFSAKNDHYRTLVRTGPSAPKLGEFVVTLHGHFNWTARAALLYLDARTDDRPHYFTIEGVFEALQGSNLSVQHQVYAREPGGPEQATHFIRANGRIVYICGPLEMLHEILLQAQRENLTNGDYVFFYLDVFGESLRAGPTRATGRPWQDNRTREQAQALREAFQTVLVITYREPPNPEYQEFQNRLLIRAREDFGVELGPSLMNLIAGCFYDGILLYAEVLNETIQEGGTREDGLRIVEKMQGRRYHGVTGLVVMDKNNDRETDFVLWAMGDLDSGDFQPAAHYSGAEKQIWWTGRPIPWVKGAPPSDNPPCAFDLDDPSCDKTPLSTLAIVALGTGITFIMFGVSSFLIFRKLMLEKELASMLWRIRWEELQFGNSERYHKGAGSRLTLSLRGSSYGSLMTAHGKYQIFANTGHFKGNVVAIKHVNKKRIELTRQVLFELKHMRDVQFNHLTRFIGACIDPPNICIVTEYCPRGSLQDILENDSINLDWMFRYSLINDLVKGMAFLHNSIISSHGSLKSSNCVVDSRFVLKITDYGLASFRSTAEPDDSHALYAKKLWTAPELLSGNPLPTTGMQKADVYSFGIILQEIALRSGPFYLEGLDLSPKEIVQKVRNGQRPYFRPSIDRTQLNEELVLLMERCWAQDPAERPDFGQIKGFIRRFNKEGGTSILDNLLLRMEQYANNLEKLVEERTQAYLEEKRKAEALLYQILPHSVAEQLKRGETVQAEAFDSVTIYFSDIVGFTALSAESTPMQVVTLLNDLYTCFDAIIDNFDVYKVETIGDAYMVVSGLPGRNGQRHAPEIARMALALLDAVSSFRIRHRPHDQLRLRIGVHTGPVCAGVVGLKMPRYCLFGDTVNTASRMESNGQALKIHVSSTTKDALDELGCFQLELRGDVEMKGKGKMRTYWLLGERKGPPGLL
# FLuc counter – Natriuretic polypeptide receptor (hNpr1) antagonism - Confirmation firefly luciferase (FLuc) inhibition counterscreen; shares compounds with NPR1 antag; purified FLuc enzyme, luminescence, Km substrate; Potency, µM (top dose mostly 57.6 µM), for inactives: at the top dose activity change, negative = inhibition, most hits filed as inhibitors; 1,400 tested, 0.7% active; AID 1347047, 2019; active = well fitted curve in the direction sought with a large enough effect; inconclusive = small, poorly fitted or top-dose-only effect, or another doubt; inactive = no such curve, though single readings can be large; an effect the other way counts as inactive or inconclusive; also: 0% is about no effect
# GloSensor ctrl – Natriuretic polypeptide receptor (hNpr1) antagonism - Counterscreen GloSensor control cell line. Potency, µM (doses to about 57.6 µM), without a hit: at the top dose activity change, negative = inhibition, most hits filed as inhibitors. shares compounds with NPR1 antag. 1,400 tested, 69% active. HEK293 GloSensor cGMP, SNP-stimulated, luminescence; also: % is scaled to controls: 0 for no effect and ±100 for the full control effect; nearly all actives have a fitted effect of over 70% in size
# An asterisk follows results filed as active; i = inactive; ? = inconclusive; · = no result shown; [ ] = dose if it differs, or a comment. A selection: hits, their analogues and other compounds. The true share with any hit is near 11%. Unless noted, calls follow the shape of the full dose curve. Potency is read from the fitted curve at half-maximal effect.
SMILES,NPR1 antag,HEK cytotox,NIH3T3 tox,Luciferase inh,Npr1 antag conf,NPR2 antag,FLuc counter,GloSensor ctrl
O=C1CC2(CCN(Cc3ccccc3)CC2)Oc2ccccc21,-18%[70.6 µM],?,?,?,·,·,·,·
Cc1ccc(CCN2CCCC3(Cc4ccccc4CN([S+](C)(=O)[O-])C3)C2)cc1 (centres undefined),·,?,-18%,·,·,·,·,·
OC1CC(c2cc(NCCOCc3ccc(Cl)cc3)ncn2)C1 (centres undefined),11µM*,?,?,i,22µM*,?,-3%,22µM*
Cc1nccn1CC(=O)N1C[C@@H](COCC2CC2)[C@H](c2ccncc2)C1,9%,-10%,-20%,i,·,·,·,·
COc1ccccc1NC(=O)CC1CCCN(c2cnn(C)c(=O)c2)C1 (centres undefined),-22%,8%,-5%,i,·,·,·,·
CCc1cccc(C)c1NC(=O)Cn1cccc1-c1nc(-c2ccc(OC)c(F)c2)no1,-16%,10%,i,i,·,·,·,·
CN(Cc1cccnc1)Cc1nc(C2(O)CCN(Cc3ccc(C(F)(F)F)cc3)CC2)cs1,1µM*,-58%,-46%,i,0.86µM*,1.7µM*,0%,0.86µM*
CN(C)[S+](=O)([O-])c1ccc2c(c1)OCCN(Cc1ccc(C(F)(F)F)cc1)C2,18µM*,?,45µM*,i,13µM*,18µM*,-13%[86.2 µM],8.9µM*
Cc1ccc(S(=O)(=O)N2CCCC(Cn3c(C)nc4cccnc43)C2)cc1C (centres undefined),?,?,?,i,·,·,·,·
CCOC(=O)c1ccc(NC(=O)Cn2c(N3CCC(C)CC3)nc(C)cc2=O)cc1,14µM*,?,?,i,22µM*,19µM*,4%,22µM*
COc1ccc(-c2nc(C(C)C)nc3c2CCN(C(=O)Cc2cccc(Cl)c2)CC3)cc1,-11%,?,?,i,·,·,·,·
CN(Cc1ccccc1)C(=O)c1ccc2c(c1)NC(C)(COc1cccnc1)CO2 (centres undefined),32µM*,?,-29%[138 µM],i,31µM*,31µM*,3%[86.2 µM],22µM*
CC(=O)N1CCC(c2nnc3n2C(C(=O)NCc2ccccc2Cl)CC3)CC1 (centres undefined),·,0%,-4%,·,·,·,·,·
CNC(=O)c1ccc(NC(=O)c2nc(C(O)c3ccccc3F)oc2C)cc1 (centres undefined),-1%[70.6 µM],?,-33%[138 µM],i,·,·,·,·
COc1ccc(CN2CCc3nc(C(=O)Nc4ccc(Cl)cc4)oc3CC2)cc1OC,6.3µM*,?,?,i,9.7µM*,11µM*,0%,7.7µM*
Cc1ccc(C)c(CN2C(=O)NC3(CCN(C(=O)Cc4cccc(F)c4)CC3)C2=O)c1,?,?,?,i,?,?,3%,?
O=C(c1cc(F)cc(F)c1)N1CCC(Cc2nc(-c3ccccc3)no2)CC1,7.1µM*,?,?,i,6.1µM*,6.1µM*,-2%,5.4µM*
COc1cccc(-c2nn(-c3ccccc3)c(OC(C)=O)c2-c2ccc(NC(=O)C3CCCC3)cc2)c1,-17%,?,?,i,·,·,·,·
COc1ccc(OCC(=O)N2CCC(Cc3nc(-c4ccc(F)cc4)no3)CC2)cc1,5.6µM*,?,?,i,4.3µM*,6.1µM*,2%,3.9µM*
COc1ccc(C2(C(=O)NCc3cccc(Cl)c3)CCOCC2)cc1,·,-22%,-15%,·,·,·,·,·
C=CCCOC(=O)N1CCC(=O)N(CC=C)C[C@H]2COc3ccccc3[C@H]21,·,-8%,?,·,·,·,·,·
O=C(c1ccc(F)cc1)N1CCC(Cc2nc(-c3ccc(F)cc3)no2)CC1,1.4µM*,?,?,i,1.7µM*,2.7µM*,-1%,1.9µM*
CCCCc1cc(C[C@H]2CNCC[C@H]2CC(=O)NCc2ccc(F)cc2)no1,?,?,?,i,·,·,·,·
CCCc1cc(C(=O)N(C)CCOc2ccccc2CC)n(C)n1,7.1µM*,?,40µM*,i,7.7µM*,11µM*,0%,7.7µM*
O=C(c1cc(-c2ccccc2F)cc2c1OCCN2Cc1cccnc1)N1CCC1,?,?,?,i,?,?,1%[86.2 µM],-11%[86.2 µM]
SMILES,NPR1 antag,HEK cytotox,NIH3T3 tox,Luciferase inh,Npr1 antag conf,NPR2 antag,FLuc counter,GloSensor ctrl
O=C(c1n[nH]c2ccccc12)N1CC(Oc2ccccc2-c2nc(C3CC3)no2)C1,-4%,?,?,i,·,·,·,·
O=C1COc2ccc(OCc3ccc(F)cc3)nc2CN1CCOc1ccccc1,32µM*,?,?,i,35µM*,35µM*,-3%[86.2 µM],28µM*
C[S+](=O)([O-])c1ccc(-c2nc(C(=O)N3CCOCC3)n3ccncc23)cc1,·,4%,i,·,·,·,·,·
COCc1cc(NCCSCc2ccccc2C)ncn1,11µM*,?,?,i,22µM*,19µM*,2%,15µM*
COc1cccc(Nc2ncc(-c3cccc(N(C)C)c3)c3c2OCC3)c1,?,-66%[172 µM],?,?,·,·,·,·
CNC(=O)c1cc(C2CC2)nc2c1c(C1CCN(C(=O)COC)C1)nn2C (centres undefined),·,-2%,i,·,·,·,·,·
CC(C)C[C@@H]1N[C@H](C(=O)NCCN2CCCC2)Cc2c[nH]c3cccc1c23,-7%[70.6 µM],?,?,i,·,·,·,·
O=C(c1cccc(F)c1)N1CC(Oc2ccc(-c3noc(C4CCOCC4)n3)cc2)C1,6.3µM*,?,?,i,4.3µM*,5.4µM*,-6%,3.4µM*
C[C@@H]1C(=O)O[C@H]2[C@H]1CC[C@@]1(C)Cc3sc(NC(=O)COc4ccccc4)nc3[C@@H](C)[C@H]21,-30%,?,-23%,i,·,·,·,·

# Bioassay records: PubChem BioAssay, National Center for Advancing Translational Sciences (NCATS)
